For 17 compounds, composite z-score and z-score results are on record in PubChem BioAssay.

The test system of assay [1] is XIP peptide (Xip251-270) binding. Description: small-molecule binders of XIP peptide, primary screen, biochemical, small-molecule microarray, fluorescence 635/667 nm, 0.1 µg/mL protein (AID 1182). The conditions noted are these: fluorescent protein binding, 635 nm, higher = more signal, called active from +8 up or from −8 down.
The test system of the next assay is XIP peptide (Xip251-270). Description: small-molecule binders of XIP peptide, primary screen, biochemical, small-molecule microarray, fluorescence 635/667 nm, 0.5 µg/mL protein (AID 1183). The conditions noted are these: small-molecule microarray binding, fluorescence 635 nm; higher = more signal.
Assay [2] can be described thus: Plasmodium falciparum growth inhibition, primary screen, strain 3D7, DAPI fluorescence, 100 nL (AID 1184).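 Also: parasites grown inside human red blood cells in medium with human serum.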 The conditions noted are these: P. falciparum 3D7 growth, 3 d, higher = more signal.
Assay [3] deals with Homeobox protein Hox-A13 (Mus musculus) (UniProt Q62424). The experiment in a line: inhibitors of HoxA13-DNA binding, primary screen, biochemical, fluorescence polarization, labeled oligonucleotide (AID 1185). The conditions noted are these: 15 min, higher = more signal, called active from +8 up or from −8 down. On the technique in general: Polarisation of emitted light reports the rotation of a fluorescent probe.
Chain of Homeobox protein Hox-A13 (Mus musculus) (Q62424 whole entry, looked up): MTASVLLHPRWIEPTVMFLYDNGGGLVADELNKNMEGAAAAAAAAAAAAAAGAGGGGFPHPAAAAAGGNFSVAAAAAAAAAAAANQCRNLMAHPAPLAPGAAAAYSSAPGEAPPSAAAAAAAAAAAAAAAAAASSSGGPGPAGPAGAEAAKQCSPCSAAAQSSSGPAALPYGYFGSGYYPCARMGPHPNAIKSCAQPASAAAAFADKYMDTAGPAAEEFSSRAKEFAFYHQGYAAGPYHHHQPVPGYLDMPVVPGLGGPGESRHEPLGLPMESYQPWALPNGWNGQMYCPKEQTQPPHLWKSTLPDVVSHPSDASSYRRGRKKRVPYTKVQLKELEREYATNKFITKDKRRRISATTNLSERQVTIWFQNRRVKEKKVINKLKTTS

The nature of assay [4]: inhibitors of hydroxyurea-induced Chk1 phosphorylation, primary screen, imaging, HeLa, phospho-Chk1 antibody, percent positive cells (AID 1186). The conditions noted are these: hydroxyurea-induced phospho-Chk1 immunofluorescence imaging, higher = more signal.
Assay [5] in a line: inhibitors of hydroxyurea-induced Chk1 phosphorylation, primary screen, imaging, HeLa, phospho-Chk1 nuclear intensity (AID 1187). The conditions noted are these: hydroxyurea-induced phospho-Chk1 immunofluorescence imaging, higher = more signal.

Molecules are shown by their SMILES. The source made the active and inactive calls. Unless noted, no rule for the calls is given here.

Regarding `C=CCOC(=O)[C@@H]1[C@H]2C(=O)O[C@H](c3ccccc3)[C@H](c3ccccc3)N2[C@H](c2ccc(OCCOC(=O)[C@H]3C[C@H]4C(=O)N[C@@H](CCCC[N+](C)(C)C)C(=O)N4[C@H]3c3cccc(OCCO)c3)cc2)[C@@]12C(=O)Nc1ccc(I)cc12`, the composite z-score in assay [1] was 1.31 (inactive); in the assay on XIP peptide (Xip251-270), 0.646. For the same compound, the z-score in assay [2] is -1.82; in assay [3], 1.38 (inactive); in assay [4], -0.118 (inactive); in assay [5], -0.176 (inactive).
`O=C1O[C@H](c2ccccc2)[C@H](c2ccccc2)N2[C@H]1[C@@H](C(=O)Nc1nc3ccccc3s1)[C@]1(C(=O)Nc3ccc(C#CC4=CCCCC4)cc31)[C@H]2c1ccc(OCCO)cc1`: the composite z-score is -0.172 (inactive) in assay [1] and 0.656 in the assay with XIP peptide (Xip251-270). Besides, the z-score is -0.985 in assay [2], -11.7 (active) in assay [3], 0.0032 (inactive) in assay [4] and -0.515 (inactive) in assay [5].
For `COCCOC(=O)N1C(=O)[C@@]2(c3ccccc31)[C@H](c1ccc(O)cc1)N1[C@H](c3ccccc3)[C@H](c3ccccc3)OC(=O)[C@H]1[C@@H]2C(N)=O`, the composite z-score in assay [1] was -0.728 (inactive); in the assay on XIP peptide (Xip251-270) it was -0.0106. Further, the z-score in assay [2] is 0.346; in assay [3], -5.26 (inactive); in assay [4] it was -0.0882 (inactive); in assay [5] it was -0.282 (inactive).
For `CC1CC/C=C\[C@H]2OC34C=CCN(c5ccc6ccccc6c5)C(=O)[C@H]3N(CCCCCO)C(=O)[C@@H]4C2C(=O)O1` (some centres not stated), the composite z-score in assay [1] was 1.37 (inactive); with XIP peptide (Xip251-270), -0.165. In addition, the z-score is -0.0643 in assay [2], -6.06 (inactive) in assay [3], 0.549 (inactive) in assay [4] and -0.382 (inactive) in assay [5].
Consider `COc1ccc([Si](C)(C)[C@H]2[C@H](CC(=O)N3Cc4ccccc4C[C@H]3CO)O[C@@]3(C(=O)N(Cc4cccc(I)c4)c4ccccc43)[C@@H]2C)cc1`, for which the composite z-score in assay [1] was -0.276 (inactive); with XIP peptide (Xip251-270), 0.287. Also, the z-score in assay [2] is -2.37; in assay [3], -2.66 (inactive); in assay [4], -1.22 (inactive); in assay [5], -0.541 (inactive).
For the compound `[N-]=[N+]=NCc1ccccc1C[C@]1(C(=O)NCC(O)CO)COC(c2ccc(OCCCO)cc2)=N1` (some centres not stated), the results for the composite z-score (in assay [1]; with XIP peptide (Xip251-270)) were 0.54 (inactive) and 0.376, respectively. The z-score in assay [2] was -2.04; in assay [3], -4.94 (inactive); in assay [4], -0.0874 (inactive); in assay [5], -0.341 (inactive).
Consider `CCCC[C@H]1C[C@@H]1[C@@H]1N(P(=O)(c2ccccc2)c2ccccc2)[C@](CO)(c2ccccc2)CC12CC2`, for which the composite z-score in assay [1] is -0.131 (inactive); in the assay with XIP peptide (Xip251-270) it was 0.518. The z-score is 0.791 in assay [2], -2.7 (inactive) in assay [3], 0.335 (inactive) in assay [4] and 0.514 (inactive) in assay [5].
In the case of `OCCCc1cc[n+](Cc2cccc(OC(F)(F)F)c2)cc1`, the composite z-score in assay [1] is 0.307 (inactive); in the assay with XIP peptide (Xip251-270) it was 0.768. For the same compound, the z-score in assay [2] was -1.47; in assay [3] it was -3.06 (inactive); in assay [4] it was -0.284 (inactive); in assay [5] it was -0.678 (inactive).
In the case of `CCCC[C@H]1OB(O)C[C@H]2C1=C(C)Cn1c(=O)n(-c3ccccc3)c(=O)n12`, the composite z-score in assay [1] was -0.0734 (inactive); with XIP peptide (Xip251-270) it was 0.116. The z-score is -2.15 in assay [2], -0.581 (inactive) in assay [3], -0.705 (inactive) in assay [4] and -0.679 (inactive) in assay [5].
In the case of `Cc1ccc(S[C@]2(C(=O)NCCCN(C)C)CC(=O)N(Cc3ccccc3)[C@@H]2c2ccc(CO)cc2)cc1`, the composite z-score in assay [1] was -0.712 (inactive); in the assay with XIP peptide (Xip251-270), 0.135. Besides, the z-score in assay [2] is -1.07; in assay [3] it was -2.18 (inactive); in assay [4], 0.327 (inactive); in assay [5] it was 0.603 (inactive).
Consider `Cc1ccc(S[C@]2(C(=O)NCCN3CCOCC3)CC(=O)N(C3CCCCC3)[C@@H]2c2ccc(CO)cc2)cc1`, for which the composite z-score in assay [1] is -0.202 (inactive); with XIP peptide (Xip251-270), 0.886. Moreover, the z-score in assay [2] was -0.75; in assay [3], -4 (inactive); in assay [4] it was -0.0334 (inactive); in assay [5], 0.206 (inactive).
For `COc1ccc([Si](C)(C)[C@H]2[C@H](CCO)O[C@@]3(C(=O)N(Cc4cccc(N5C(=O)c6cccc7cccc5c67)c4)c4ccccc43)[C@@H]2C)cc1`, the composite z-score in assay [1] is 0.834 (inactive); with XIP peptide (Xip251-270), 0.512. Moreover, the z-score in assay [2] is -2.82; in assay [3] it was -1.61 (inactive); in assay [4], -0.283 (inactive); in assay [5] it was -0.304 (inactive).
For the compound `Cc1ccc([C@H]2C(C(=O)O)=C[C@@H](C(C)C)N2S(=O)(=O)c2ccc(C)cc2)cc1`, the composite z-score is 0.165 (inactive) in assay [1] and 0.386 in the assay on XIP peptide (Xip251-270). The z-score in assay [2] was 1.65; in assay [3] it was -4.3 (inactive); in assay [4], -0.482 (inactive); in assay [5], -1.01 (inactive).
Regarding `CCCCN1CC=CC23O[C@@H]4/C=C\CCCOC(=O)C4[C@H]2C(=O)N(C(C)CO)[C@@H]3C1=O` (some centres not stated), the composite z-score in assay [1] was 0.502 (inactive); in the assay on XIP peptide (Xip251-270), -0.269. Further, the z-score in assay [2] is 0.494; in assay [3] it was -4.24 (inactive); in assay [4], 0.166 (inactive); in assay [5], 0.711 (inactive).
Consider `COCCOC(=O)N1C(=O)[C@@]2(c3cc(C#Cc4ccc(OC)cc4)ccc31)[C@H](C(N)=O)[C@H]1C(=O)O[C@H](c3ccccc3)[C@H](c3ccccc3)N1[C@@H]2c1ccc(O)cc1`, for which the values for the composite z-score (in assay [1]; with XIP peptide (Xip251-270)) were -0.0197 (inactive) and 0.0645, respectively. Further, the z-score in assay [2] is -1.69; in assay [3], 2.03 (inactive); in assay [4] it was -0.0863 (inactive); in assay [5], 0.243 (inactive).
With `CCOC(=O)C1=CC[C@@H](c2ccccc2)N(S(=O)(=O)c2ccc(C)cc2)[C@H]1c1ccc(C#N)cc1`, the composite z-score was 0.432 (inactive) in assay [1] and 0.728 in the assay on XIP peptide (Xip251-270). Moreover, the z-score in assay [2] was -1.95; in assay [3], 0.426 (inactive); in assay [4], 0.972 (inactive); in assay [5], 0.136 (inactive).
As to `C=C(COC)/C(=C/C[C@H](OC(C)=O)c1ccccc1OCCO)c1cnc2ccccc2c1`, the composite z-score in assay [1] is 0.384 (inactive); with XIP peptide (Xip251-270), 0.0219. In addition, the z-score is -2.82 in assay [2], -5.24 (inactive) in assay [3], 0.134 (inactive) in assay [4] and 0.19 (inactive) in assay [5].
